Measured values as given in PubChem BioAssay (Tox21).
Records with an inconclusive call do not appear. The source made the active and inactive calls. Unless noted, calls come from the whole dose curve; as a rule, active = well fitted curve in the direction sought with a large enough effect in the repeat runs; inconclusive = weak or mixed curves; inactive = no such curve, though single readings can be large; an effect the other way counts as inactive or inconclusive.

Tests used:
[1] = qHTS assay to identify small molecule agonists of the peroxisome proliferator-activated receptor delta (PPARd) signaling pathway - cell viability counter screen (AID 743211); note: nearly all actives have a fitted effect of over 55% in size
How it was run: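 Luminescent ATP viability assay (CellTiter-Glo, 30 min RT) in UAS-bla HEK293H cells carrying the PPAR delta reporter construct, 3000 cells/well, after a 17 h compound treatment at 37 C.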

[2] = target: Peroxisome proliferator-activated receptor delta (Homo sapiens) (UniProt Q03181); experiment: qHTS assay to identify small molecule agonists of the peroxisome proliferator-activated receptor delta (PPARd) signaling pathway (AID 743212; calls by dose curve)
How it was run: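 HEK293H UAS-bla reporter cells, human PPARd system; compounds delivered in DMSO after 5 h plating, then at 37 C. Beta-lactamase FRET read, 2 h RT substrate step.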

[3] = qHTS assay to identify small molecule antagonists of the peroxisome proliferator-activated receptor delta (PPARd) signaling pathway - cell viability counter screen (AID 743213); note: nearly all actives have a fitted effect of over 50% in size
How it was run: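 Luminescence from CellTiter-Glo, added after the bla read and incubated 30 min at room temperature, gives viability of HEK293H PPARd-bla cells exposed to compounds for 17 h at 37 C with 300 nM L165041.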

[4] = qHTS assay to identify small molecule antagonists of the farnesoid-X-receptor (FXR) signaling pathway - cell viability counter screen (AID 743221; active = well fitted cell-killing curve with a large enough effect in the repeat runs, not every such curve was filed as active; note: nearly all actives have a fitted effect of over 50% in size)
How it was run: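 In GeneBLAzer FXR-UAS-bla HEK 293T cells stimulated with 50 uM chenodeoxycholic acid (final), compounds acted for 16 h at 37 C. Viability was assessed afterwards by CellTiter-Glo luminescence.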

[5] = target: Vitamin D3 receptor (Homo sapiens) (UniProt P11473); experiment: qHTS assay to identify small molecule agonists of the vitamin D receptor (VDR) signaling pathway (AID 743222; calls by dose curve)
How it was run: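 VDR-bla cells were seeded, left 4 h, treated with compounds in DMSO for 16 h, incubated 2 h at RT with B/G FRET substrate, and read for fluorescence.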

[6] = target: Vitamin D3 receptor (Homo sapiens) (UniProt P11473); experiment: qHTS assay to identify small molecule antagonists of the vitamin D receptor (VDR) signaling pathway (AID 743223; active = well fitted inhibition curve with a large enough effect in the signal ratio in the repeat runs, not every such curve was filed as active; the % refers to the signal ratio)
How it was run: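 Agonist 1alpha,25-dihydroxyvitamin D3 (3 nM in well) was added with each compound to VDR-bla cells preincubated 4 h. Cells stood 16 h at 37C, then FRET substrate 2 h at room temperature; fluorescence intensity recorded.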

[7] = qHTS assay to identify small molecule agonists of the vitamin D receptor (VDR) signaling pathway - cell viability counter screen (AID 743224); note: series mostly up to about 63 µM; nearly all actives have a fitted effect of over 50% in size
How it was run: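 Here cell health was gauged by luminescent ATP detection (CellTiter-Glo, 30 min RT) in VDR-bla cells that had been incubated with test compounds for 16 h at 37C and 5% CO2.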

[8] = qHTS assay to identify small molecule agonists of the NFkB signaling pathway (AID 1159509; active = well fitted curve in the direction sought with a large enough effect in the signal ratio in the repeat runs, not every such curve was filed as active; the % refers to the signal ratio; note: series mostly up to about 61 µM)
How it was run: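 NFkB-bla ME-180 cells with a beta-lactamase reporter under an NF-kB response element were plated overnight, treated with compounds in DMSO for 5 hr at 37 C, then loaded with FRET substrate for 1.5 hr at room temperature.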

[9] = qHTS assay to identify small molecule agonists of the NFkB signaling pathway - cell viability counter screen (AID 1159515; calls by dose curve; note: series mostly up to about 61 µM; nearly all actives have a fitted effect of over 55% in size)
How it was run: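 5 hr compound treatment of NFkB-bla ME-180 cells (2,000/well, seeded overnight beforehand), followed by reporter substrate for 1.5 hr. CellTiter-Glo added afterward; luminescence after 30 min RT.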

[10] = qHTS assay to identify small molecule agonists of the endoplasmic reticulum stress response signaling pathway (AID 1159516; active = well fitted activation curve with a large enough effect in the signal ratio in the repeat runs, not every such curve was filed as active; the % refers to the signal ratio)
How it was run: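 Reporter HeLa cells (ESRE-beta-lactamase) underwent 5 hr compound incubation at 37 C and 5% CO2 in quantitative HTS format. Detection followed 2 hr of FRET substrate loading at room temperature.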

[11] = target: Nuclear receptor ROR-gamma (Homo sapiens) (UniProt P51449); experiment: qHTS assay to identify small molecule antagonists of the retinoid-related orphan receptor gamma (ROR-gamma) signaling pathway (AID 1159521;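 note: CHO cells with doxycycline inducible ROR-gamma driving an RORE luciferase reporter; top concentration of the series differs between compounds; nearly all actives have a fitted effect of over 50% in size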)
How it was run: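 CHO cells expressing RORγ under a TET-on promoter, luciferase under RORE control. Dox 1 uM final, 16 h; compounds added 2 h prior. Luminescence decrease measured.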

[12] = qHTS assay to identify small molecule agonists of the AP-1 signaling pathway - cell viability counter screen (AID 1159525; calls by dose curve; note: nearly all actives have a fitted effect of over 55% in size)
How it was run: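 Luminescent ATP readout (Cell Titer Glo, 30 min RT), normalised to DMSO and tetra n-octyl ammonium bromide controls. Cells were ME-180 AP-1-bla in 0.5% dialyzed FBS Opti-MEM, with a 5 h, 37 °C compound exposure.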

[13] = qHTS assay to identify small molecule agonists of the AP-1 signaling pathway (AID 1159526; calls by dose curve)
[14] = target: Peroxisome proliferator-activated receptor delta (Homo sapiens) (UniProt Q03181); experiment: qHTS assay to identify small molecule antagonists of the peroxisome proliferator-activated receptor delta (PPARd) signaling pathway (AID 743215; active = well fitted inhibition curve with a large enough effect in the signal ratio in the repeat runs, not every such curve was filed as active; the % refers to the signal ratio;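 note: cells stimulated with agonist L165041 at 300 nM final during compound exposure; series mostly up to about 62 µM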)
How it was run: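 With L165041 present at 300 nM final, compounds were incubated 17 h at 37 C on PPARd UAS-bla HEK293H cells. A FRET-based beta-lactamase substrate was then applied for 2 h at room temperature and fluorescence intensity recorded.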

[15] = target: Bile acid receptor (Homo sapiens) (UniProt Q96RI1); experiment: qHTS assay to identify small molecule antagonists of the farnesoid-X-receptor (FXR) signaling pathway (AID 743217; active = well fitted inhibition curve with a large enough effect in the signal ratio in the repeat runs, not every such curve was filed as active; the % refers to the signal ratio)
How it was run: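 In this cell-based antagonist screen, inhibition of CDCA-driven (50 uM final) UAS-beta-lactamase expression in HEK 293T cells was measured by FRET fluorescence following 16 h compound exposure at 37 °C.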

[16] = qHTS assay to identify small molecule agonists of the farnesoid-X-receptor (FXR) signaling pathway - cell viability counter screen (AID 743218); note: nearly all actives have a fitted effect of over 45% in size
How it was run: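 After 16 h at 37 C with test compounds, FXR-bla HEK 293T cells were given LiveBLAzer B/G substrate for 2 h at RT and then CellTiter-Glo; luminescence was taken after 30 min.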

[17] = target: Bile acid receptor (Homo sapiens) (UniProt Q96RI1); experiment: qHTS assay to identify small molecule agonists of the farnesoid-X-receptor (FXR) signaling pathway (AID 743220; active = well fitted activation curve with a large enough effect in the signal ratio in the repeat runs, not every such curve was filed as active; the % refers to the signal ratio)
How it was run: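 Beta-lactamase reporter under UAS control in GeneBLAzer FXR HEK 293T cells (5000/well) measured with LiveBLAzer FRET substrate after 2 h at room temperature. Compound exposure lasted 16 h at 37C.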

[18] = qHTS assay to identify small molecule antagonists of the vitamin D receptor (VDR) signaling pathway - cell viability counter screen (AID 743225); note: nearly all actives have a fitted effect of over 50% in size
How it was run: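 Luminescent cell viability (CellTiter-Glo) in VDR-bla HEK 293T cells after 16 h compound exposure at 37C in the presence of 3 nM final 1-alpha,25-dihydroxy vitamin D3.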

[19] = qHTS assay to identify small molecule antagonists of the retinoid-related orphan receptor gamma (ROR-gamma) signaling pathway - cell viability counter screen (AID 1159520); note: nearly all actives have a fitted effect of over 50% in size
How it was run: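 Cytotoxicity was read from cellular ATP (CellTiter-Glo luminescence) after 16 hr at 37 C with 1 uM doxycycline induction. The inducer was added 2 hr after compound transfer to Tet-on ROR gamma CHO cells.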

[20] = qHTS assay to identify small molecule agonists of the endoplasmic reticulum stress response signaling pathway - cell viability counter screen (AID 1159517; calls by dose curve)
How it was run: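 Cells, HeLa ESRE-bla; density, 1,500/well; dosing, 5 hr at 37 C, 5% CO2; readout, CellTiter-Glo luminescence after 30 min RT.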

Measured: Potency

Chain of Peroxisome proliferator-activated receptor delta (Homo sapiens) (Q03181 whole entry, looked up): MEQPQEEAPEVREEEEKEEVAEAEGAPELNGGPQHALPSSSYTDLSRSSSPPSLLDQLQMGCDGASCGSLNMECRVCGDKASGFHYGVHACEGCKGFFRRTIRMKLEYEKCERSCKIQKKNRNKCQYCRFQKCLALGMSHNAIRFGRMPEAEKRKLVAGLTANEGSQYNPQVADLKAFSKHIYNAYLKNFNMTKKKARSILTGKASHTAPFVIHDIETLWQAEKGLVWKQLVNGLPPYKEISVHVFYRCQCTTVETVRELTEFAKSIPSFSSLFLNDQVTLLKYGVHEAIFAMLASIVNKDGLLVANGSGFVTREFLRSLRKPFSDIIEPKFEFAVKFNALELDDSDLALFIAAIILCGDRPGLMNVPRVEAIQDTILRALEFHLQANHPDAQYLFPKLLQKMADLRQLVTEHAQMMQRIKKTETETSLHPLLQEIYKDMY
Chain of Vitamin D3 receptor (Homo sapiens) (P11473 whole entry, looked up): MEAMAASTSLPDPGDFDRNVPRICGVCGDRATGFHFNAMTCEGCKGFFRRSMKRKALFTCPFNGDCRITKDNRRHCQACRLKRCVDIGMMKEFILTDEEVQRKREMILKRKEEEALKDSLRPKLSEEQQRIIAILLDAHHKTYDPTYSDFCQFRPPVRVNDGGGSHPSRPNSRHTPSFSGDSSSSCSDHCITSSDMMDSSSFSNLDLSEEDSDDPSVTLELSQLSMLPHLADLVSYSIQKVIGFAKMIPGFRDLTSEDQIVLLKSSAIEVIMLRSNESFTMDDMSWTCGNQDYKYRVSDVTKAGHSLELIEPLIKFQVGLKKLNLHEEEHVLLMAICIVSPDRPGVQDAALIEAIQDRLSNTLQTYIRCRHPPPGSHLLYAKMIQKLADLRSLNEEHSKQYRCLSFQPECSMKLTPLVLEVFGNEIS
Chain of Bile acid receptor (Homo sapiens) (Q96RI1 whole entry, looked up): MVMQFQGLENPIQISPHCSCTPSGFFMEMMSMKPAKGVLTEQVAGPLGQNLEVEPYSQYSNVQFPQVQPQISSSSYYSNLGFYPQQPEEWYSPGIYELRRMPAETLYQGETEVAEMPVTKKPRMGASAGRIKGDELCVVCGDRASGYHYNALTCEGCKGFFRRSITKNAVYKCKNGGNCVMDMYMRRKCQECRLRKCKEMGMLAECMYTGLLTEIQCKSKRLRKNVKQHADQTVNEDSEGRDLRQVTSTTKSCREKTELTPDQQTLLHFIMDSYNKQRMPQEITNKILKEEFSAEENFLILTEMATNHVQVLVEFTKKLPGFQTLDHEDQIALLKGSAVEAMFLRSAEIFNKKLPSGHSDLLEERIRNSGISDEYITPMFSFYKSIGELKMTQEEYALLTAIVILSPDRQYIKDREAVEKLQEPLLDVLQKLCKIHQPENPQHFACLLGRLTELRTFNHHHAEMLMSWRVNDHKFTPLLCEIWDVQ

O=c1[nH]c2ccccc2c(=O)n1CCCl
not listed: [14] | [15] | [16] | [17] | [18] | [19] | [20]
inactive: all other assays above

c1ccc(SCCSc2ccccc2)cc1
not listed: [1] | [12] | [20]
inactive: all other assays above

CC(=O)O[C@H](CC(=O)[O-])C[N+](C)(C)C
not listed: [5] | [6] | [15] | [17] | [18] | [19] | [20]
inactive: all other assays above

O=c1[nH]c(=O)n([C@H]2O[C@H](CO)[C@@H](O)[C@@H]2O)cc1/C=C\Br
not listed: [5] | [6] | [12] | [15] | [16] | [17] | [18] | [20]
inactive: all other assays above

CNC(=O)c1c(I)c(NC(=O)CCCCC(=O)Nc2c(I)c(C(=O)O)c(I)c(C(=O)NC)c2I)c(I)c(C(=O)O)c1I
not listed: [14] | [16] | [18] | [19] | [20]
inactive: all other assays above

O=C1C(CCS(=O)c2ccccc2)C(=O)N(c2ccccc2)N1c1ccccc1 (stereo not drawn)
not listed: [1] | [5] | [6] | [7] | [15] | [17] | [18] | [20]
inactive: all other assays above

CC(C)N1C(=O)c2ccccc2C1=O
not listed: [15] | [16] | [17] | [20]
inactive: all other assays above

CCc1cc(S(=O)(=O)O)c2cc(C(C)C)cccc1-2
not listed: [5] | [15] | [16] | [17] | [20]
inactive: all other assays above

C[C@H]1O[C@@H](n2cc(F)c(=O)[nH]c2=O)[C@H](O)[C@@H]1O
not listed: [2] | [5] | [6] | [14] | [15] | [17] | [20]
inactive: all other assays above

CCN(CC)S(=O)(=O)c1ccc(C(=O)O)cc1
not listed: [6] | [12] | [15] | [17] | [18] | [20]
inactive: all other assays above

CC(C)(C)CC(C)(C)N
not listed: [7] | [15] | [16] | [17] | [18] | [20]
inactive: all other assays above

Cc1ncc(CSSCc2cnc(C)c(O)c2CO)c(CO)c1O
not listed: [19] | [20]
inactive: all other assays above

C=C(C)[C@H]1CC=C(C)CC1
inactive: [1] | [3] | [16] | [4] | [18] | [9] | [10] | [20] | [19] | [12] | [13]

CC(C)=CC(=O)O
not listed: [5] | [15] | [17] | [18] | [20]
inactive: all other assays above

COc1ccc(NC(C)=O)cc1
not listed: [14] | [15] | [16] | [17] | [20]
inactive: all other assays above

O=C(O)/C=C/c1ccc(Cn2ccnc2)cc1
not listed: [3] | [14] | [20]
inactive: all other assays above

CO[Si](OC)(OC)OC
not listed: [15] | [17] | [20]
inactive: all other assays above

CC(C)(C)OC(=O)N1C[C@@H](F)C[C@H]1C(=O)O
not listed: [15] | [17] | [18] | [20]
inactive: all other assays above
